Experimental data from PubChem BioAssay (NCI).
Several values for one entry are separate records, joined by “and”; a condition that tells them apart may be missing. Equal values may be shown once. Compounds without any hit were thinned out: in the full panel of roughly 83,000, 20% have a hit.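 The test compound was applied at a single concentration to cells in 96-well plates for 48 hours, and percent growth was recorded.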 Activity calls are given as the source filed them. How the source made its calls: active means growth percent below 10; inactive means the rest.

test system: MDA-MB-468 breast; assay: NCI-60 one-dose screen, 48 h (100 = growth as untreated, 0 = no growth, -100 = all killed); settings: 10 µM unless noted

| Compound | growth |
| --- | --- |
| CNC(=O)Oc1cccc(N(C)C)c1 | 92.7% (inactive) |
| C[C@]12CC[C@H]3[C@@H](CC[C@]4(O)C[C@@H](O[C@@H]5O[C@H](CO)[C@@H](O[C@@H]6OC[C@@H](O)[C@H](O)[C@H]6O)[C@H](O)[C@H]5O)CC[C@]34C=O)[C@@]1(O)CC[C@@H]2C1=CC(=O)OC1 | 38.7% (inactive) |
| Nc1nc([Se])c2ncn(C3OC(CO)C(O)C3O)c2n1 (stereo not given) | 83.6% (inactive) |
| O=S(=O)(O)c1ccc(-c2ccc([As](=O)(O)O)cc2)cc1 | 105% (inactive) |
| COc1ccc(C2=NN(c3ccccc3)C(c3sc(N(CCCl)CCCl)nc3Cl)C2)cc1 (stereo not given) | 69.3% (inactive) |
| O=C(CC1(O)C(=O)N(Cc2ccccc2)c2ccc(Cl)cc21)c1ccc(C(=O)NCC2CCC3(CC2)OOC2(CCCCC2)OO3)cc1 (stereo not given) | 6.64% (active) |
| O=C1NC(=S)NC(=O)C1=Cc1ccccc1 | 117% (inactive) |
| C[C@]12CC[C@H]3[C@@H](C[C@@H]4N=C(c5ccc(O)cc5)S[C@@]45C[C@H](O)CC[C@]35C)[C@@H]1CC[C@@H]2O | 81% (inactive) |
| CC(C)Nc1ccc(Nc2ccccc2)cc1 | 5.88% (active) |
| Oc1c(Br)cc(Br)cc1Br.[Cu+2] | 102% (inactive) |
| N#Cc1nc(-c2ccccc2)oc1N1CCC(S(=O)(=O)F)CC1 | 110% (inactive) |
| COc1ccc(/C=C\c2cc(OC)c(OC)c(OC)c2)cc1OCC(=O)Nc1nc2ccc(C(F)(F)F)cc2s1 | 1.38% (active) |
| CC1(C)N(Nc2ccccc2)C(=O)C2CCCN21 (stereo not given) | 79.2% (inactive) |
| O=C1C(=Cc2cn(Cc3ccccc3)c3ccccc23)C(=O)N(Cc2ccccc2)C(=O)N1Cc1ccccc1 | -71.8% (active) |
| O=[N+]([O-])c1cc([N+](=O)[O-])c(Cl)c(Cl)c1Cl | -57.3% (active) |
| CC(=O)O[C@H]1CC[C@]2(C)[C@H]3CC[C@]4(C)[C@@H](OC(C)=O)CC[C@H]4[C@@H]3[C@@H](C)[C@]2(O)C1 | 104% (inactive) |
| C#Cc1ccc2c(c1)C(c1ccccc1F)=NCC(=O)N2C | 26% (inactive) |
| COc1cc2ncnc(Nc3ccc(F)c(Cl)c3)c2cc1OCC(=O)N1CCN(C)CC1 | -32.4% (active) |
| O=C1NC(=O)C(=C/C=C/c2ccccc2)C(=O)N1 | 44.2% (inactive) |
| C[C@]12CC[C@@H]3c4ccc(Oc5nc(N6CC6)nc(N6CC6)n5)cc4CC[C@H]3[C@@H]1CCC2=O | 30.4% (inactive) |
| CN(CCCl)c1ccc(/C=C/C2=[N+](C)c3ccccc3C2(C)C)cc1 | -1.54% (active) |
| CCC(Br)(CC)C(=O)NC(N)=O | 97.7% (inactive) |
| O=C(O)C1C(C(=O)O)C2(Cl)C(Cl)=C(Cl)C1(Cl)C2(Cl)Cl (stereo not given) | 105% (inactive) and 113% (inactive) |
| O=C(NCCCN1CC1)Nc1cccc2ccccc12 | 103% (inactive) and 90.7% (inactive) |
| Oc1ccccc1C=NCCN=Cc1ccccc1O | 107% (inactive) |
